Molecules are shown by their SMILES. Among all 360,000 compounds or so, about 25,000 (6.9%) were called active. Another 9% or so got no clear call; they are omitted. The entries come from a sample that favours actives as a whole. A call without a number means that no potency is given here. A number with no mark means an inactive call. Calls come from the whole dose curve; as a rule, active = well fitted inhibition curve with a large enough effect; inconclusive = small, poorly fitted or top-dose-only effect; inactive = flat fitted curve, though single readings scatter.

Luciferin 4-monooxygenase (Photinus pyralis), sequence (P08659 whole entry, looked up): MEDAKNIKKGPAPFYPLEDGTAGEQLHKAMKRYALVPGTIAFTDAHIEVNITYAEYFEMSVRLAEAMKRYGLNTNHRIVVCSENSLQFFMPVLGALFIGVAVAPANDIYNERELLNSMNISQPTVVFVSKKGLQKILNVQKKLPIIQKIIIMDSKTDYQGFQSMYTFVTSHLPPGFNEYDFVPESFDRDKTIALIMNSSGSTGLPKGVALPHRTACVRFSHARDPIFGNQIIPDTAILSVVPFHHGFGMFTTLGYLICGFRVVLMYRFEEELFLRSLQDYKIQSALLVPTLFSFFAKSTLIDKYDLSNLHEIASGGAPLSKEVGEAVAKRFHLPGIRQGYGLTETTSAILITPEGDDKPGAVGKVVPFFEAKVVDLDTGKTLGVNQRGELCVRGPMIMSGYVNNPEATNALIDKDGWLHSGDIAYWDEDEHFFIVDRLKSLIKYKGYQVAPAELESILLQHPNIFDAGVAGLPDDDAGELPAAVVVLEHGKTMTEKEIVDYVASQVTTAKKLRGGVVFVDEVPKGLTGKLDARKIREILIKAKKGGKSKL

The test concerns the target Luciferin 4-monooxygenase (Photinus pyralis) (UniProt P08659). As to the kind of experiment: qHTS profiling assay for firefly luciferase inhibitor/activator using purifed enzyme and Km concentrations of substrates (counterscreen for miR-21 project). Note: nearly all actives have a fitted effect of over 55% in size. The following applies: purified FLuc, luminescence inhibition; series mostly up to 57.5 µM. The text has this:
MLPCN Grant: 1 R21 NS059478-01 (miR-21 grant) Assay Provider: NCGC NCGC Assay Overview: Firefly (Photinus pyralis) luciferase is one of the most commonly used transcriptional reporters for a number of reasons. It is considered one of the more dynamically responsive reporters -that is, responsive to changes in reporter transcription - as it requires no post-translational modifications and is enzymatically active directly after protein synthesis (Wood, 1998). Additionally, the half-life of the luciferase protein is short relative to other reporter-gene products (Wood, 1995). Whereas reporters with long half-lives potentially allow for increased signal due to accumulation of reporter-gene product, once accumulated in the cell, dynamic changes in reporter-gene expression may be difficult to detect(Fan and Wood, 2007; Almond et al., 2004). It has been shown that wild-type P. pyralis luciferase has a half-life of approximately […] hours in mammalian cells (Thompson et al., 1991). Firefly luciferase reporter-gene assays are also generally considered one of the most sensitive assay types (Wood, 1995; Wood, 1998). Although light produced in a bioluminescence reaction is of lower intensity than that produced during fluorescence emission, this is offset by little to no background light inherent to luminescent assays. Thus the luciferase reporter can be expressed at much lower levels than fluorescent proteins while still providing robust signal. # However, it was initially observed, in 1991, by Thompson et al., that compounds that resemble the substrates of firefly luciferase (FLuc) can act as competitive inhibitors of the enzyme, and that these compounds, upon interaction with luciferase in the cell, can actually stabilize the protein and increase its half-life. Accumulated intracellular FLuc protein can be measured as an increase in luminescence signal, upon addition of detection reagents (which contain high concentrations of FLuc substrates) commonly used in high-throughput screening. In cell-based reporter gene assays that use FLuc as the reporter gene to quantitate the potential influence of a given compound against the target biology, this apparent increase in luminescence can mistakenly be interpreted as identification of a compound that is active against the target of interest. This is the case for the miR-21 FLuc reporter gene assay used to identify inhibitors of the miR-21 pathway (PubChem AID 2289) - compounds of interest will inhibit miR-21 biogenesis/expression or activity, and are identified by causing an increase in luminescence, due to increased FLuc translation. However, FLuc inhibitory compounds that stabilize the FLuc protein will give an identical read-out, making it difficult to distinguish compounds that are active against the target from those active against FLuc. Previous profiling work to determine the prevalence of compounds that affect FLuc enzymatic activity (PubChem AID 411) identified that ~3% of the MLSMR library (then at ~72K) inhibited FLuc. […] Since the MLSMR had grown to ~350K compounds, and since it was expected that a significant percentage of compounds found active in the miR-21 FLuc assay would be FLuc inhibitors, the library was screened for activity against FLuc using a biochemical assay of purified FLuc and KM concentrations of FLuc substrates (D-luciferin and ATP).
NCGC Assay Protocol Summary: Reagents: 50mM Tris acetate, pH 7.5; 10mM Mg acetate; 10uM D-luciferin (Sigma #L9504); 10uM ATP; 0.01% Tween-20; 0.05% BSA; 10nM P. pyralis luciferase (Sigma #L9506) Control compounds used were two known firefly luciferase inhibitors (compounds (2) and (5) in Auld et al., 2010), and DMSO. […]
With `COc1ccc(-c2nn(CC(=O)NC3CCCC3)c3c2cnc2ccc(F)cc23)cc1`, the Potency result was “inactive”. With `C=CCNC(=O)COC(=O)CNC(=O)c1cc(Cl)cc([N+](=O)[O-])c1`, the Potency entry was “inactive”. On the same count and under the same terms, with `CCn1nc(C(=O)NNC(=O)C2CSC3(C)CCC(=O)N23)c2ccccc2c1=O` (stereo unspecified) the entry was “inactive”; with `Cc1ccc(-n2c(SCC(=O)NCc3ccc4c(c3)OCO4)nnc2-c2cccnc2)c(C)c1`, “inactive”. As for `COc1ccc(CN2C(=O)C(C)S/C2=N/N=C/c2ccco2)cc1` (stereo unspecified), the Potency is 15.1 µM (active). The same measure, in the same setting: for `Cc1noc(C)c1C(=O)Nc1ccccn1` the value was “inactive”; for `COc1cc2nc(Cl)nc(NCCO)c2cc1OC`, “inactive”; for `CN(C(=O)COc1nnc(-c2cccs2)c(-c2cccs2)n1)c1ccccc1`, “inactive”. Same read-out and setting: for `Cc1ccc(-c2nc(S(=O)(=O)c3ccc(C)cc3)c(N3CCCCCC3)o2)cc1` the value was “inactive”; for `CCOC(=O)N1CCC(NC(=O)c2cnn3ccccc23)CC1`, “inactive”; for `Cc1ccc(NC(=O)C(=O)NCc2ccc(/C=N/NC(=O)c3c(C)nc4cc(C)ccn34)o2)cc1`, 2.13 µM (active).

Turning to `COc1ccc(/C=N/NC(=O)Nc2ccc3nsnc3c2)c(OC)c1`, the Potency result was “inactive”. Still for that read-out and setting: with `CCC(C)Cn1c(O)cc2nn(-c3nc4ccccc4s3)c(=O)c-2c1C` (stereo unspecified) the figure was 0.301 µM (active). Still for that read-out and setting: for `COc1ccccc1C(=O)CSc1cccc[n+]1[O-]` the value was “inactive”. On to `CCCn1nnc2sc3c(c2c1=O)CCC(C)C3` (stereo unspecified), for which the Potency is 15.1 µM (active). Same read-out and setting: with `CCc1ccccc1NC(=O)c1ccc2nc(CCc3ccccc3)oc2c1` the entry was “inactive”. With `COc1cc(/C=N/NC(=O)Cc2ccccc2)cc(OC)c1OC`, the Potency result is “inactive”. For the compound `Cc1cccc(CSc2nc3ccncc3n2CC(=O)N(C)C2CCCCC2)c1`, the Potency entry is “inactive”. Regarding `COc1cccc(N=C2SC(C(=O)Nc3cccc(Cl)c3)CC(=O)N2C)c1` (stereo unspecified), the Potency result was “inactive”. `Cc1cc(NC(=O)COn2nnc3ccccc32)no1`: the Potency entry was “inactive”.

With `Cc1ccc(-c2cc(-c3coc4ccccc4c3=O)c3c(n2)-c2cc(Cl)ccc2OC3)cc1`, the Potency entry is “inactive”.

`Cc1csc(NC(=O)CSc2nnc(-c3cccnc3)o2)n1`: the Potency entry was “inactive”. On to `COc1ccc(CNC(=O)c2ccc3c(c2)nc2n3CCOC2)c(OC)c1`, for which the Potency result was “inactive”. Turning to `Cn1nc(C(=O)OCC(=O)N(Cc2ccccc2)C(C)(C)C)c2ccccc2c1=O`, the Potency entry is “inactive”.

As to `O=C(Nc1ccc(C(=O)O)c(O)c1)c1ccccc1`, the Potency was 15.1 µM (active). Same read-out and setting: for `CC(NC(=O)CCc1cn(Cc2ccccc2Cl)c2ccccc12)c1ccccc1` (stereo unspecified) the value was “inactive”; for `Cc1ccc(NC(=O)CCCNC(=O)c2ccc(Cl)cc2)cc1S(=O)(=O)N1CCOCC1`, “inactive”; for `CCn1c(CNC(=O)c2ccccc2)nnc1SCC(=O)N1CCN(c2ccccc2)CC1`, “inactive”. With `O=C(O)C(c1ccccc1)N1C(=O)/C(=C\c2ccc(-c3cccc(Cl)c3)o2)SC1=S` (stereo unspecified), the Potency entry is “inactive”. Turning to `COc1ccc(N2CCN(C(=O)CCc3nc(-c4ccc(C)cc4)no3)CC2)cc1`, the Potency result is “inactive”.

Consider `CCC(C)C(N=C1NS(=O)(=O)c2ccccc21)C(=O)N1CCC(C)CC1` (stereo unspecified), for which the Potency entry was “inactive”. On the same count and under the same terms, with `CC1(C)Cc2ccccc2/C(=C/C(=O)c2ccccc2)N1` the entry was “inactive”; with `O=C(NCC(O)c1ccc([N+](=O)[O-])cc1)C1CCCCC1` (stereo unspecified), “inactive”; with `O=C(NC1CC(=O)N(c2ccc(F)cc2)C1)C1CCCCC1` (stereo unspecified), “inactive”. Same read-out and setting: for `COc1cccc(NCCC(=O)c2cccc([N+](=O)[O-])c2)c1` the value was 15.1 µM (active).

Regarding `COc1cc(SC)ccc1C(=O)N(Cc1ccccc1)c1ccccc1`, the Potency entry was “inactive”.

As for `Cc1cc(C)cc(-n2c(SCC(=O)NCC3CCCO3)nc3c([nH]c4ccccc43)c2=O)c1` (stereo unspecified), the Potency entry was “inactive”.

`CCOC(=O)c1c(C)oc2nc(C)nc(N3CCN(c4ccc(OC)cc4)CC3)c12`: the Potency entry was “inactive”. Still for that read-out and setting: for `Cc1cc(NC(=O)c2ccc(-c3ccc(Cl)cc3)o2)cc(-c2nc3ncccc3o2)c1O` the value was “inactive”.

For the compound `OCCNc1nc(Nc2ccc(Cl)c(Cl)c2)nc2ccccc12`, the Potency is 6.01 µM (active). On the same count and under the same terms, with `CC(C)(C)NC(=O)c1cc(NC(=O)c2ccco2)cc(NC(=O)c2ccco2)c1` the entry was “inactive”; with `COc1ccc(CNC(=O)c2ccc(NS(=O)(=O)c3ccc4[nH]c(=O)[nH]c4c3)cc2)cc1OC`, “inactive”.

With `CC1CN(C(=O)N2CCC(C(=O)NCc3cccs3)CC2)c2ccccc2O1` (stereo unspecified), the Potency is 1.9 µM (active). In the case of `COCCn1c(C)cc(C2=NNC(=Nc3ccc(F)cc3)SC2)c1C`, the Potency was 3.38 µM (active). The same measure, in the same setting: with `NC(=O)c1cc2ccccc2o/c1=N/NC(=O)c1cccc(F)c1` the entry was “inactive”. `CC(=NCC1CCCO1)c1c(O)[nH]c(=O)[nH]c1=O` (stereo unspecified): the Potency entry was “inactive”. The same measure, in the same setting: with `Cc1ccc2c(c1)N(CC(=O)NCC1CCCO1)C(=O)CO2` (stereo unspecified) the entry was “inactive”; with `CC(C)CC(=O)N/C(N)=N/c1nc2ccccc2s1`, 0.953 µM (active); with `Cc1cccc(C)c1OCCN1CCOCC1`, “inactive”. With `COc1cc(/C=N/NC(=O)CNC(=O)c2ccncc2)ccc1OC(C)=O`, the Potency entry is “inactive”. Still for that read-out and setting: with `CCC(C)NC(=O)c1c(N)n(/N=C/c2cccs2)c2nc3ccccc3nc12` (stereo unspecified) the figure was 3.01 µM (active); with `O=C(O)CS/C(=C\c1ccc(F)cc1)c1nc2ccccc2s1`, 23.9 µM (active); with `CCC(=O)Nc1ccc(C(=O)NNC(=O)c2ccc(Cl)cc2)cc1`, “inactive”.

On to `O=C(Nc1nc2ccccc2s1)c1ccc2c(c1)OCO2`, for which the Potency is 0.301 µM (active). In the case of `CCc1ccc(NC(=O)c2cnc3c(-c4ccccc4)c(C)nn3c2C)cc1`, the Potency result was “inactive”. On to `COc1ccc(C(=O)Nc2ccnn2C2CCN(Cc3ccncc3)CC2)cc1`, for which the Potency entry was “inactive”.

`Cc1cc(NC(=O)[C@H](C)NC(=O)c2ccco2)ccc1Br`: the Potency result was “inactive”.

As to `O=c1cccc(-c2ccc(Br)cc2)o1`, the activity change, negative = inhibition was 3.87% [at 2.3 µM]. For the compound `CN1C(=O)c2cccc3c(N)ccc(c23)C1=O`, the Potency entry is “inactive”. On the same count and under the same terms, with `CCCCN(C(=O)C1CCC1)c1c(N)n(Cc2ccccc2)c(=O)[nH]c1=O` the entry was “inactive”; with `CCCn1ccc2c(OCC(=O)NCc3ccc(F)cc3)cccc2c1=O`, “inactive”; with `Cc1ccc(S(=O)(=O)CCC(=O)OCC(=O)N(C)C2CCS(=O)(=O)C2)cc1` (stereo unspecified), “inactive”. Still for that read-out and setting: with `Cc1ccc(N/N=C2\COC(C)(C)CC2=O)cc1` the figure was 7.57 µM (active). On the same count and under the same terms, with `CCCCN1C(=O)CC(N2CCOCC2)C1=O` (stereo unspecified) the entry was “inactive”; with `Cc1ccc(S(=O)(=O)N2CCOCC2)cc1NC(=O)COC(=O)c1cnccn1`, “inactive”; with `CCOC(=O)c1ccc(N2C(=O)c3[nH]nc(-c4ccccc4)c3C2c2ccc(C(C)C)cc2)cc1` (stereo unspecified), “inactive”.

(Values after PubChem BioAssay AID588342 (National Center for Advancing Translational Sciences (NCATS), 2011).)
